This is part of a sample that, as a whole, favours compounds with a hit. Of some 83,000 tested, about 20% had one in any assay.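 A percent growth of 40 corresponds to 60% growth inhibition; 0 means no net growth; -100 means all cells died. Active threshold: below 10.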 Calls of active or inactive are those of the source.
What follows are compounds tested on MDA-MB-468 breast (assay: NCI-60 one-dose screen, 48 h (100 = growth as untreated, 0 = no growth, -100 = all killed)). Settings: 10 µM unless noted.

SMILES | growth
Nc1ccc(F)c(Cl)c1F | 92.5% (inactive)
Nc1ccc(C(=O)Nc2cccc(C(=O)Nc3ccc4c(O)c(N=Nc5ccc(N=Nc6ccc(S(=O)(=O)O)cc6)cc5)c(S(=O)(=O)O)cc4c3)c2)cc1 | 100% (inactive)
O=S(=O)(Nc1ccc(I)c(Cl)c1)c1ccc(-c2cnc(C3CC3)o2)cc1 | -9.49% (active)
Nc1n[nH]c2cccc(C#Cc3cccc(NC(=O)c4cc(N5CCOCC5)cc(C(F)(F)F)c4)c3)c12 | 85.6% (inactive)
Oc1ccc(Cl)cc1Cc1cc(Cl)cc(Cl)c1O | 18.4% (inactive)
CC(=O)c1cccc(O)c1 | 110% (inactive)
CCCCn1c(Cc2ccc(OC)cc2)nc2cc(OC)c(OC)cc2c1=O | 46.7% (inactive)
Cc1cc2c(C(=O)NCC#N)cccc2n1-c1nc2c(c(NCc3ccccc3)n1)CCCC2 | -52.5% (active)
COc1cc2cc(Oc3ccc(NC(=O)Nc4ccc(Cl)c(Cl)c4)cc3)c(C)nc2cc1OCCN1CCCCC1 | 103% (inactive)
Ic1cccs1 | 103% (inactive)
O=C(/C=C\c1cc(Br)ccc1O)/C=C/c1cc(Br)ccc1O | -65% (active)
CN=C(N)N/N=C(\C)c1ccc2c(c1)Cc1cc(/C(C)=N/NC(N)=NC)ccc1-2 | -90.7% (active)
CCCCC(=O)OC1CCCCC1C (stereo not given) | 86.6% (inactive)
Cc1nc2c(c(=O)[nH]1)OCN(Cc1ccccc1)C2 | 108% (inactive)
Cc1nc2ccccc2n1CC1NC(=O)NC1=O (stereo not given) | 97.6% (inactive)
Fc1ccc(CNc2cccc3[nH]c(C(F)(F)F)nc23)cc1 | 99.7% (inactive)
CN1CCC(CNc2ccc3ncc(-c4cccc(OC(F)(F)F)c4)n3n2)CC1 | -84.8% (active)
C[C@]12CC[C@H]3[C@@H](CC=C4C[C@@H](O)CC[C@@]43C)[C@@H]1CC[C@@H]2[C@](C)(O)CCc1cccnc1 | 25.3% (inactive)
CCOC(=O)c1c(/N=C2\SC(=O)/C(=C\C(=O)OC)N2NC)sc2c1CCN(C(=O)OCC)C2 | 100% (inactive)
O=c1nc(Nc2cccc(Cl)c2)oc2cc(Cl)oc(=O)c12 | 75.1% (inactive)

SMILES | growth
CCN1CCN(c2nc(C)cc(NCc3cc(Nc4ccnc5cc(Cl)ccc45)ccc3F)n2)CC1 | -23.1% (active)
Cc1ccc(Nc2nc(N)nc(N)c2N=O)cc1Cl | 40% (inactive)
C#Cc1ccccc1NC(=O)c1sc2nc3c(cc2c1N)CCCCC3 | 119% (inactive)
CC(C)NCCCNC1=C(Cl)C(=O)c2ccccc2C1=O | 34.6% (inactive)
CC[C@H](C)[C@@H]1NC(=O)[C@H](Cc2ccc(O)cc2)N(C)C(=O)[C@H](Cc2ccccc2)NC(=O)CN(C)C(=O)[C@@H]2CCCN2C(=O)[C@@H](Cc2ccccc2)N(C)C(=O)[C@H](CC(C)C)NC1=O | -13.3% (active)
O=C(c1ccc(Cl)cc1Cl)N1CCOCC1 | 99.5% (inactive)
Cc1ncc(C(=O)Nc2ccc(CN3CCN(C)CC3)c(C(F)(F)F)c2)cc1C#Cc1c(N)ncc2ccccc12 | -74.8% (active)
COc1ccc(CNC(=O)COc2ccc(/C=N/Nc3nc4ccccc4s3)cc2)cc1 | 28.3% (inactive)
C=CC1=C(C)C2=NC1=CC1=NC(=CC3=C(C)C4=C(O)C(C(=O)O)C(=C5NC(=C2)C(C)C5CCC(=O)O)C4=N3)C(CC)=C1C (stereo not given) | 115% (inactive)
CCNc1ncnc2c1cnn2C1CCCO1 (stereo not given) | 102% (inactive)
CC(C)(C)C(=O)Nc1nc2c(s1)CCc1ccn(S(=O)(=O)c3ccccc3)c1-2 | 88.7% (inactive)
O=C1c2cccc3cccc(c23)C(=O)N1N1C(=O)c2cccc3c(N4CCNCC4)ccc(c23)C1=O | 91% (inactive)
C[C@@H]1N=C(c2ccc(Br)cc2)Nc2nc3ccccn3c2C1=O | -0.502% (active)
CCCCCO/N=C\c1c2c(O)c3c(O)c(C)c4c(c3c1O)C(=O)C(C)(O/C=C\C(OC)C(C)C(OC(C)=O)C(C)C(O)C(C)C(O)C(C)/C=C\C=C(\C)C(=O)N2)O4 (stereo not given) | 0.538% (active)
COc1ccc(/C=C/c2ccc3ccccc3n2)c(OC)c1 | 18.3% (inactive)
CC(C)NC1CCC(Nc2ccnc3cc(Cl)ccc23)CC1 (stereo not given) | 62.3% (inactive)
c1ccc(CNc2ccc3nc(CCC4CCCCC4)[nH]c3c2)cc1 | 43% (inactive)
COc1ccc(/C=C2\COc3ccc(O)c(O)c3C2=O)cc1 | -8.03% (active)
COc1ccc(C2C(C#N)=C(N)Oc3c2sc2c(C)cccc32)cc1 (stereo not given) | 8.47% (active)
NC(=S)N=Nc1c(O)c2ccccc2c2ccccc12 | 88.3% (inactive)

Source: PubChem BioAssay (NCI)
